# Reference: the supplement of paper PMC8728848
# The full list was thinned out, with the strongest signals kept by preference.
# B1: CLEC5A (Homo sapiens), Q9NY25 (protein)
# chain: MNWHMIISGLIVVVLKVVGMTLFLLYFPQIFNKSNDGFTTTRSYGTVSQIFGSSSPSPNGFITTRSYGTVCPKDWEFYQARCFFLSTSESSWNESRDFCKGKGSTLAIVNTPEKLKFLQDITDAEKYFIGLIYHREEKRWRWINNSVFNGNVTNQNQNFNCATIGLTKTFDAASCDISYRRICEKNAK
# Experiments:
# Assay in all cases: glycan array binding signal (z-score within array); higher = stronger binding
# Details in all cases: glycan notation: IUPAC condensed, linker removed
# [1] = biological target: GalNAc(a1-3)GalNAc(a1-3)Gal(a1-4)Gal(b1-4)GlcNAc
# How it was run: (§1)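 The Consortium for Functional Glycomics database supplied 3228 glycan arrays, of which those lacking an available protein sequence were dropped. The binding signal, a within-array Z-score, was averaged across arrays of the same protein sequence and across linkers. Negative scores can be read as non-binding.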
# GalNAc(b1-4)Gal(b1-4)Glc = biological target: GalNAc(b1-4)Gal(b1-4)Glc
# How it was run: as §1
# GalNAc(b1-4)GlcNAc = biological target: GalNAc(b1-4)GlcNAc
# How it was run: as §1
# [2] = biological target: GalNAc(b1-4)GlcNAc(b1-3)GalNAc(b1-4)GlcNAc
# How it was run: as §1
# GalNAc3S(b1-4)GlcNAc = biological target: GalNAc3S(b1-4)GlcNAc
# How it was run: as §1
# [3] = biological target: Glc(a1-3)Glc(a1-3)Man(a1-2)Man(a1-2)Man(a1-3)[Man(a1-3)[Man(a1-6)]Man(a1-6)]Man(b1-4)GlcNAc
# How it was run: as §1
# [4] = biological target: Glc(a1-4)Glc(a1-4)Glc(a1-4)Glc(a1-4)Glc(a1-4)Glc
# How it was run: as §1
# Glc(a1-6)Glc = biological target: Glc(a1-6)Glc
# How it was run: as §1
# [5] = biological target: Glc(a1-6)Glc(a1-6)Glc(a1-6)Glc(a1-6)Glc
# How it was run: as §1
# [6] = biological target: Glc(a1-6)Glc(a1-6)Glc(a1-6)Glc(a1-6)Glc(a1-6)Glc(a1-6)Glc
# How it was run: as §1
# [7] = biological target: Glc(a1-6)Glc(a1-6)Glc(a1-6)Glc(a1-6)Glc(a1-6)Glc(a1-6)Glc(a1-6)Glc(a1-6)Glc(a1-6)Glc(a1-6)Glc(a1-6)Glc(a1-6)Glc
# How it was run: as §1
# [8] = biological target: Glc(b1-3)Glc(b1-3)Glc(b1-3)Glc(b1-3)Glc
# How it was run: as §1
# [9] = biological target: Glc(b1-3)Glc(b1-3)Glc(b1-3)Glc(b1-3)Glc(b1-3)Glc(b1-3)Glc
# How it was run: as §1
# Glc(b1-4)Glc = biological target: Glc(b1-4)Glc
# How it was run: as §1
# [10] = biological target: Glc(b1-6)Glc(b1-6)Glc(b1-6)Glc(b1-6)Glc(b1-6)Glc(b1-6)Glc(b1-6)Glc(b1-6)Glc(b1-6)Glc(b1-6)Glc(b1-6)Glc
# How it was run: as §1
# GlcA(b1-3)Gal = biological target: GlcA(b1-3)Gal
# How it was run: as §1
# [11] = biological target: GlcA(b1-3)Gal(b1-4)GlcNAc(b1-3)Gal(b1-4)Glc
# How it was run: as §1
# [12] = biological target: GlcA(b1-3)GlcNAc(b1-4)GlcA(b1-3)GlcNAc
# How it was run: as §1
# [13] = biological target: GlcA3S(b1-3)Gal(b1-4)GlcNAc(b1-3)Gal(b1-4)Glc
# How it was run: as §1
# [14] = biological target: GlcNAc(a1-4)Gal(b1-3)[Fuc(a1-2)]Gal
# How it was run: as §1
# [15] = biological target: GlcNAc(a1-4)Gal(b1-4)GlcNAc
# How it was run: as §1
# [16] = biological target: GlcNAc(a1-4)Gal(b1-4)GlcNAc(b1-3)Gal(b1-4)[Fuc(a1-3)]GlcNAc(b1-3)Gal(b1-4)[Fuc(a1-3)]GlcNAc
# How it was run: as §1
# GlcNAc(b1-3)Gal(b1-4)Glc = biological target: GlcNAc(b1-3)Gal(b1-4)Glc
# How it was run: as §1
# [17] = biological target: GlcNAc(b1-3)Gal(b1-4)GlcNAc(b1-2)Man(a1-3)[GlcNAc(b1-3)Gal(b1-4)GlcNAc(b1-2)Man(a1-6)]Man(b1-4)GlcNAc(b1-4)[Fuc(a1-6)]GlcNAc
# How it was run: as §1
# [18] = biological target: GlcNAc(b1-3)Gal(b1-4)GlcNAc(b1-3)Gal(b1-4)GlcNAc(b1-3)Gal(b1-4)GlcNAc(b1-3)Gal(b1-4)GlcNAc(b1-2)Man(a1-3)[GlcNAc(b1-3)Gal(b1-4)GlcNAc(b1-3)Gal(b1-4)GlcNAc(b1-3)Gal(b1-4)GlcNAc(b1-3)Gal(b1-4)GlcNAc(b1-2)Man(a1-6)]Man(b1-4)GlcNAc(b1-4)[Fuc(a1-6)]GlcNAc
# How it was run: as §1
# Kdn(a2-6)Gal = biological target: Kdn(a2-6)Gal
# How it was run: as §1
# Man(a1-2)Man = biological target: Man(a1-2)Man
# How it was run: as §1
# [19] = biological target: Man(a1-2)Man(a1-6)[Man(a1-3)]Man(a1-6)[Man(a1-2)Man(a1-2)Man(a1-3)]Man
# How it was run: as §1
# [20] = biological target: Man(a1-3)[Man(a1-6)]Man(a1-6)[Man(a1-3)]Man(b1-4)GlcNAc(b1-4)GlcNAc
# How it was run: as §1
# [21] = biological target: Neu5Ac(a2-3)Gal(b1-3)GlcNAc(b1-4)Gal(b1-4)Glc
# How it was run: as §1
# [22] = biological target: Neu5Ac(a2-3)Gal(b1-3)GlcNAc6S
# How it was run: as §1
# [23] = biological target: Neu5Ac(a2-3)Gal(b1-4)[Fuc(a1-3)]GlcNAc(b1-3)GalNAc
# How it was run: as §1
# [24] = biological target: Neu5Ac(a2-3)Gal(b1-4)[Fuc(a1-3)]GlcNAc(b1-4)GalNAc(b1-3)Gal(b1-4)Glc
# How it was run: as §1
# [25] = biological target: Neu5Ac(a2-3)Gal(b1-4)[Fuc2Me(a1-3)]GlcNAc(b1-3)Gal
# How it was run: as §1
# [26] = biological target: Neu5Ac(a2-3)Gal6S(b1-4)[Fuc(a1-3)]GlcNAc
# How it was run: as §1
# [27] = biological target: Neu5Ac(a2-6)Gal(b1-3)GlcNAc(b1-3)[Fuc(a1-3)[Gal(b1-4)]GlcNAc(b1-6)]Gal(b1-4)Glc
# How it was run: as §1
# [28] = biological target: Neu5Ac(a2-6)Gal(b1-4)GlcNAc(b1-2)Man(a1-3)[Neu5Ac(a2-3)Gal(b1-4)GlcNAc(b1-2)Man(a1-6)]Man(b1-4)GlcNAc(b1-4)GlcNAc
# How it was run: as §1
# [29] = biological target: Neu5Ac(a2-6)Gal(b1-4)GlcNAc(b1-3)Gal(b1-4)GlcNAc(b1-3)GalNAc
# How it was run: as §1
# [30] = biological target: Neu5Ac(a2-6)Gal(b1-4)GlcNAc(b1-3)Gal(b1-4)[Fuc(a1-3)]GlcNAc(b1-3)Gal(b1-4)[Fuc(a1-3)]GlcNAc
# How it was run: as §1
# [31] = biological target: Neu5Ac(a2-8)Neu5Ac(a2-3)[Gal(b1-3)GalNAc(b1-4)]Gal(b1-4)Glc
# How it was run: as §1
# [32] = biological target: Neu5Ac(a2-8)Neu5Ac(a2-8)Neu5Ac(a2-3)[Gal(b1-3)GalNAc(b1-4)]Gal(b1-4)Glc
# How it was run: as §1
# [33] = biological target: Neu5Ac(b2-6)Gal(b1-4)GlcNAc
# How it was run: as §1
# Neu5Ac(b2-6)GalNAc = biological target: Neu5Ac(b2-6)GalNAc
# How it was run: as §1
# [34] = biological target: Neu5Ac9Ac(a2-3)Gal(b1-3)GlcNAc
# How it was run: as §1
# [35] = biological target: Neu5Gc(a2-8)Neu5Ac(a2-3)Gal(b1-4)GlcNAc
# How it was run: as §1
# [36] = biological target: Xyl(b1-2)[Man(a1-3)][Man(a1-6)]Man(b1-4)GlcNAc(b1-4)[Fuc(a1-3)]GlcNAc
# How it was run: as §1
binder,measurement,setting,value
B1,glycan array binding signal (z-score),[1],-0.892
same,glycan array binding signal (z-score),GalNAc(b1-4)Gal(b1-4)Glc,-0.144
same,glycan array binding signal (z-score),GalNAc(b1-4)GlcNAc,-0.135
same,glycan array binding signal (z-score),[2],-0.136
same,glycan array binding signal (z-score),GalNAc3S(b1-4)GlcNAc,-0.162
same,glycan array binding signal (z-score),[3],-0.32
same,glycan array binding signal (z-score),[4],1.32
same,glycan array binding signal (z-score),Glc(a1-6)Glc,1.7
same,glycan array binding signal (z-score),[5],-0.32
same,glycan array binding signal (z-score),[6],1.51
same,glycan array binding signal (z-score),[7],2.19
same,glycan array binding signal (z-score),[8],6.52
same,glycan array binding signal (z-score),[9],1.8
same,glycan array binding signal (z-score),Glc(b1-4)Glc,-0.371
same,glycan array binding signal (z-score),[10],1.8
same,glycan array binding signal (z-score),GlcA(b1-3)Gal,-0.34
same,glycan array binding signal (z-score),[11],-0.32
same,glycan array binding signal (z-score),[12],-0.32
same,glycan array binding signal (z-score),[13],-0.074
same,glycan array binding signal (z-score),[14],-0.32
same,glycan array binding signal (z-score),[15],-0.125
same,glycan array binding signal (z-score),[16],1.74
same,glycan array binding signal (z-score),GlcNAc(b1-3)Gal(b1-4)Glc,6.6
same,glycan array binding signal (z-score),[17],-0.014
same,glycan array binding signal (z-score),[18],1.7
same,glycan array binding signal (z-score),Kdn(a2-6)Gal,-0.32
same,glycan array binding signal (z-score),Man(a1-2)Man,1.03
same,glycan array binding signal (z-score),[19],-0.249
same,glycan array binding signal (z-score),[20],0.488
same,glycan array binding signal (z-score),[21],-0.012
same,glycan array binding signal (z-score),[22],0.026
same,glycan array binding signal (z-score),[23],1.67
same,glycan array binding signal (z-score),[24],-0.32
same,glycan array binding signal (z-score),[25],0.548
same,glycan array binding signal (z-score),[26],0.366
same,glycan array binding signal (z-score),[27],0.258
same,glycan array binding signal (z-score),[28],-0.161
same,glycan array binding signal (z-score),[29],-0.189
same,glycan array binding signal (z-score),[30],-0.16
same,glycan array binding signal (z-score),[31],-0.133
same,glycan array binding signal (z-score),[32],-0.191
same,glycan array binding signal (z-score),[33],-0.302
same,glycan array binding signal (z-score),Neu5Ac(b2-6)GalNAc,-0.184
same,glycan array binding signal (z-score),[34],-0.191
same,glycan array binding signal (z-score),[35],-0.121
same,glycan array binding signal (z-score),[36],-0.32
